Laboratory results as given in the supplement of paper PMC3616981.
± gives the standard deviation of the averaged measurements.

Compound: CC(C)c1cccc(C(C)C)c1N1C(=O)c2ccc(O)cc2C1=O
Test: BioMAP readout fold decrease vs vehicle (vehicle/treated); higher = stronger decrease of the readout vs vehicle (values <1 mean increase)
Experimental: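 BioSeek BioMAP human primary cell (co-)culture systems (3C, 4H, LPS, SAg, BE3C, CASM3C, hDFCGF, KF3CT) treated with 5HPP-33 at 1.48, 4.44, 13.3 and 40 µM. Read-outs are protein levels by ELISA, proliferation and SRB total protein. Duplicate rows per assay are averaged as replicates. Tested in ToxCast Phase II for this study; exposure time not stated.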
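Also: Co-cultures of keratinocytes, bronchial epithelial and smooth muscle cells, fibroblasts, HUVECs and PBMCs under stimuli like LPS, TNF-α, IFN-γ, IL-1β, TGF-β or EGF, SRB reflecting cytotoxicity.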

Row | Target | BioMAP readout fold decrease (1.48 µM) | BioMAP readout fold decrease (4.44 µM) | BioMAP readout fold decrease (13.3 µM) | BioMAP readout fold decrease (40 µM)
1 | SAg_CD38 | 1.01 ± 0.025 | 1.34 ± 0.061 | 2.26 ± 0.16 | 5.07 ± 0.81
2 | KF3CT_MCP1 | 1.03 ± 0.041 | 0.926 ± 0.043 | 0.7754 ± 0.0028 | 1.14 ± 0.36
3 | CASM3C_MCSF | 1.06 ± 0.033 | 1.14 ± 0.044 | 1.03 ± 0.035 | 2.01 ± 0.034
4 | hDFCGF_Proliferation | 1.22 ± 0.13 | 2.66 ± 0.091 | 4.594 ± 0.011 | 12.1 ± 0.038
5 | CASM3C_Proliferation | 1.11 ± 0.024 | 1.58 ± 0.054 | 1.2 ± 0.23 | 2.76 ± 0.16
6 | hDFCGF_IP10 | 1.1 ± 0.1 | 1.073 ± 0.0033 | 1.33 ± 0.037 | 5.47 ± 0.25
7 | CASM3C_SAA | 1.02 ± 0.09 | 1.12 ± 0.018 | 1.094 ± 0.0048 | 1.72 ± 0.1
8 | hDFCGF_PAI1 | 1.12 ± 0.14 | 1.08 ± 0.056 | 1.43 ± 0.031 | 3.53 ± 0.21
9 | SAg_MCP1 | 1.08 ± 0.023 | 0.997 ± 0.021 | 0.892 ± 0.0095 | 4.61 ± 0.68
10 | LPS_MCP1 | 1.03 ± 0.028 | 1.01 ± 0.012 | 1.02 ± 0.016 | 2.69 ± 0.19
